The results in this text go back to PubChem BioAssay (NCI).

The structures appear in SMILES notation. About 83,000 compounds went through this panel and 20% of them were active in at least one assay; those are over-represented in the sample as a whole.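 Assay: single dose, 48 h. Readout: percent growth (0 = no net growth; negative = cell death). Active: <10.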 Values without a mark were called inactive. Calls of active or inactive are those of the source.

For this assay, the system named is HL-60(TB) leukemia. The experiment in a line: NCI-60 one-dose screen, 48 h (100 = growth as untreated, 0 = no growth, -100 = all killed). The note with it: 10 µM unless noted.
Regarding `CCNC(=O)Oc1ccc(/C(=C(/C)c2ccccc2)c2ccc(OCCN3CCCC3)cc2)cc1`, the growth was 50.7%.
With `CNC(=O)c1cc(N2CCc3cc(NC(=O)Nc4ccc(Cl)c(C(F)(F)F)c4)ccc32)ccn1` the figure was 50.3%.
On to `C/C(=C(/C)C1CC1CCN(C(=O)c1ccccn1)S(=O)(=O)c1ccc(C)cc1)C1CCCCC1` (centres undefined), for which the growth is 97.4%.
As for `O=C(Cn1cc(CN2C(=O)c3ccc([N+](=O)[O-])cc3C2=O)nn1)Nc1ccccc1Br`, the growth was 101%.
With `CCC(=O)Nc1ccc(-c2nc(-c3cccc(O)c3)c(-c3ccnc(Br)c3)[nH]2)cc1` the figure was 35.6%.
Turning to `COc1ccc(/C=N/Nc2nc(N/N=C/c3ccc(OC)cc3O)nc(N3CCOCC3)n2)c(O)c1`, the growth was 30.9%.
For `CC1(C)CC[C@]2(C(=O)N3CCCN(CC#N)CC3)CC[C@]3(C)C(=CC[C@@H]4[C@@]5(C)CC[C@H](O)C(C)(C)[C@@H]5CC[C@]43C)[C@H]2C1`, the growth was -15.9% (active).
For `COc1ccc2[nH]cc(-c3csc4nc(-c5ccccc5)cn34)c2c1` the value was 13.9%; for `COc1ccc(Cn2cc3c(c2-c2cc(OC)c(OC)c(OC)c2)CCc2c(CN4CCCC4)noc2-3)cc1`, 3.57% (active).
Consider `CCCc1cc2cc(-n3nc(CC)c4c3CC(C)(C)CC4=O)cc(NC3CCC(O)CC3)c2c(=O)[nH]1` (centres undefined), for which the growth was -2.33% (active).
For `O=C(NNc1nc2cc(F)ccc2n2c(CO)ccc12)c1cnccn1` the value was -27.4% (active); for `Cc1ccc(S(=O)(=O)N(CC[C@@H]2C[C@H]2c2cc3ccccc3o2)S(=O)(=O)c2ccc(C)cc2)cc1`, 64.6%.
For `CC(=O)NC(C)(C)C(=O)N1CCC[C@H]1C(=O)NC(C)(C)C(=O)N[C@@H](C)C(=O)NC(C)(C)C(=O)NC(C)(C)C(=O)N[C@@H](CCC(N)=O)C(=O)NC(C)(C)C(=O)N[C@H](C(=O)NC(C)(C)C(=O)NCC(=O)N[C@@H](CC(C)C)C(=O)NC(C)(C)C(=O)N1CCC[C@H]1C(=O)N[C@H](C(=O)NC(C)(C)C(=O)NC(C)(C)C(=O)N[C@@H](CCC(N)=O)C(=O)N[C@@H](CCC(N)=O)C(=O)N[C@H](CO)Cc1ccccc1)C(C)C)C(C)C`, the growth was 7.73% [4.25 µM] (active).
Turning to `Cc1ccc(NC(=O)c2ccc(CN3CCN(C)CC3)c(C(F)(F)F)c2)cc1Oc1ccc(-c2[nH]nc3ncnc(N)c23)cc1`, the growth is 113%.
In the case of `Cc1ccc2c(n1)C(=O)C(Cl)=C(Nc1cccc(C(C)C)c1)C2=O`, the growth was 10.3%.
With `Cc1cc(=O)n2nc(-c3cn(C)c4ccc(Cl)cc34)sc2n1`, the growth was 92.5%.
On to `COc1ccc(/C=N/NC(=O)CSc2nc(-c3cnccn3)cc(-c3cccs3)c2C#N)cc1OC`, for which the growth was 101%.
Take `CN(C)CCNc1ccc2ncc(C#Cc3cncc(C(=O)Nc4ccc(CN5CCN(C)CC5)c(C(F)(F)F)c4)c3)n2n1`: the growth is -32.1% (active).
Regarding `CCCCCCCn1cc2c(NCCc3ccccc3)ncnc2n1`, the growth was 106%.
For `CCC(=C(c1ccc(OCCN(C)C)cc1)c1ccc(OCCN(C)C)cc1)c1ccc(Cl)cc1`, the growth is -59.5% (active).
Consider `O=C(c1ccc(Cl)cc1)C1[C@H](c2ccc(Cl)cc2)[C@@H](c2ccccc2)NC12C(=O)Nc1ccccc12` (some centres undefined), for which the growth is 49.3%.
`COc1ccc(-c2oc3cc(O)cc(O)c3c(=O)c2OC)cc1O`: the growth was -6.5% (active).
`Cc1cc(O)c2c(c1)C(=O)C(c1c(C)cc3c(c1O)C(=O)C=CC3=O)=CC2=O`: the growth is 55%.
With `N#Cc1c(NC(=O)c2ccc(F)c(Cl)c2)sc2c1CCC(=O)C2` the figure was -14.5% (active); with `COc1ccccc1N1CCN(C2=CC(=O)C(C)=C(C)C2=O)CC1`, 113%; with `Cc1c(F)cc(C(N)=O)cc1NCC(=O)Nc1ccc([N+](=O)[O-])cc1`, 132%.
Take `ClC(Cl)c1nc(-c2cccs2)n2nc(-c3ccccc3)cc2n1`: the growth is 0.604% (active).
As for `COc1ccc(/C=N\NC(=O)c2ccc3nc(-c4ccc(Br)cc4)[nH]c3c2)cc1`, the growth is 84.4%.
For `CC[C@]12CC(C(=O)OC)=C3Nc4ccccc4[C@@]34CCN(C14)[C@@H]1c3cc4c(cc3O[C@@H]1[C@H]2O)NC1=C(C(=O)OC)C[C@@]2(CC)C3N(CC[C@@]143)C[C@H]1O[C@H]12` (some centres undefined) the value was -1.14% (active).
